Screening results: PubChem BioAssay, National Center for Advancing Translational Sciences (NCATS)
ATXN2 expr inh – Primary qHTS for Inhibitors of ATXN expression; hit rate 0.72% among 360,000; Potency, µM (doses to about 57 µM), inactives show at the highest dose activity change, negative = inhibition, usual class: inhibitors; HEK-293 ATXN2-luciferase reporter, luminescence, 24 h; further: on the % scale 0 is the no-effect control and ±100 the full control effect; nearly all actives have a fitted effect of over 55% in size
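ATXN2-luciferase reporter cells (luciferase flanked by upstream and downstream ATXN2 gene portions) were treated 24 h at 37 °C with compounds at up to 57 uM. SteadyGlo luminescence gave expression; GF-AFC fluorescence gave viability.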
ATXN viability – Viability Counterscreen for Primary qHTS for Inhibitors of ATXN expression | Potency, µM (top dose mostly 56.7 µM), usual class: cytotoxic | AID 651635, 2014 | S2 cells (HEK-293 line with an ATXN2-luciferase reporter) viability, CellTiter-Fluor protease fluorescence, 24 h | hit rate 0.49% among 400,000; further: nearly all actives have a fitted effect of over 40% in size
HT1080NT lethal – qHTS for induction of synthetic lethality in tumor cells producing 2HG: qHTS for the HT-1080-NT fibrosarcoma cell line | Potency, µM (series often up to 46.1 µM), for the others: top-dose activity, negative = less viability, hits mostly cytotoxic | hit rate 1.6% among 360,000 | HT-1080-NT fibrosarcoma viability, CellTiter-Glo ATP luminescence, 48 h;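 further: NT is the 2HG producing partner of a matched IDH1 knockdown line; 0% = DMSO-treated cells and -100% = media-only wells without cells; nearly all actives have a fitted effect of over 55% in size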
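HT-1080-NT; 750 cells/well; 5% FBS RPMI; 48 h compound, 37 degrees C; CellTiter-Glo luminescence; curve fitting and curve-class assignment.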
HT1080 IDH1KD tx – qHTS for induction of synthetic lethality in tumor cells producing 2HG: qHTS for the HT-1080-IDH1KD cell line; hit rate 2% among 360,000; HT-1080 IDH1 knockdown viability, ATP luminescence, 48 h; Potency, µM (titrated, usually from 46.1 µM), for the others: top-dose activity, negative = toxicity, usual class: cytotoxic;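 further: 0% = DMSO wells and -100% = cell-free medium wells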
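CellTiter-Glo luminescence after 48 h compound exposure at 37 degrees C of IDH1-knockdown HT-1080 cells in 5% FBS RPMI. %Activity scaled between DMSO wells and cell-free media wells, with curves fitted and assigned curve classes.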
TGFb SMAD3 inh – qHTS for Inhibitors of TGF-b; HepG2 CAGA-GFP TGF-b/SMAD3 reporter, GFP fluorescence, 18 h; TGF-beta stimulated, 500 pg/mL final; Potency, µM (top dose mostly 46.1 µM), for the others: at the top dose activity, negative = inhibition, most hits filed as inhibitors; hit rate 1.2% among 410,000; AID 588855, 2011; further: on the % scale 0 is the no-effect control and ±100 the full control effect; nearly all actives have a fitted effect of over 65% in size
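HEPG2 CAGA-GFP, 1000 cells/well; 2 h settle, 37 C; cpd via pin tool; TGF-b 500 pg/mL final; 18 h, 37 C; GFP imaging ex488/em500-530; %Activity normalised to -TGF-b and +DMSO controls; CRC fit, curve class.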
HepG2 tox – qHTS for Inhibitors of TGF-b: Cytotox Counterscreen; HepG2 CAGA-GFP viability, ATP luminescence, 18 h; Potency, µM (series often up to 46.1 µM), for inactives: at the top dose activity change, negative = cytotoxicity, most hits filed as cytotoxic; hit rate 0.76% among 410,000
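HepG2 CAGA-GFP cells (1000/well, DMEM with 1% FBS) received compound, then TGF-beta at 500 pg/mL final, and were incubated 18 hours at 37 degrees C. Viability was read by CellTiter-Glo luminescence. Media-only wells were set as complete cell-killing and DMSO as no toxicity.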
Active calls of the source: *; i = inactive; u = inconclusive; x = no result shown; ! = repeats disagree. Shown are actives, neighbours in structure and some others; about 3.8% of the full set was active somewhere. The call rests on the fitted dose curve; in most records, active means well fitted curve in the direction sought with a large enough effect; inconclusive means small, poorly fitted or top-dose-only effect, or another doubt; inactive means no such curve, though single readings can be large; an effect the other way counts as inactive or inconclusive. Potency means the concentration at half of the fitted maximal effect.

SMILES	ATXN2 expr inh	ATXN viability	HT1080NT lethal	HT1080 IDH1KD tx	TGFb SMAD3 inh	HepG2 tox
CC(C)(C)CC(=O)NC(=S)NCCc1ccccc1	36%	i	u	10µM*	-20%	-19%
COc1cc(=O)n2c(c1C(=O)NCc1ccco1)CCN(Cc1cccc(Cl)c1)CC2	x	i	x	x	x	x
NCC/C=C1/c2ccccc2CSc2ccccc21	-30%	i	14µM*	u	u	16µM*
CCN(CC)CC(C)CNC(=O)c1cc(-c2ccc(Br)s2)nc2ccccc12 (stereo not drawn)	28µM*	x	x	x	u	-32%
Cc1ccc(-c2csc(NC(=O)CSc3nnc4c(n3)[nH]c3ccccc34)n2)cc1	u	u	18µM*	21µM*	-11%	17%
CN(C)c1ccc(/C=C/c2ccnc3cc(Cl)ccc23)cc1	x	x	x	x	35%	-9%
O=C(NOCC(O)CO)c1cc(Br)c(F)c(F)c1Nc1ccc(I)cc1F (stereo not drawn)	-7%	x	x	x	x	x
O=C1OC(c2ccccc2)(c2ccc3cc(O)ccc3c2)c2ccccc21 (stereo not drawn)	u	u	13µM*	26µM*	u	-182%
CCOC(=O)CCC(NC(=O)c1ccc(Nc2nc3ccccc3nc2C(=O)OCC)cc1)C(=O)OCC (stereo not drawn)	27µM*	30µM*	8%	9%	-3%	15%
CCCCNC(=O)C1(C)CCN1C(=O)c1ccccc1Br (stereo not drawn)	8%	i	17%	4%	26%	-1%
Cc1ccc(NC2=C(c3ccc(C(F)(F)F)cc3)C(=O)c3ccccc32)cc1C	62%	i	x	x	0%	13µM*
COc1cc(C(=O)N2CCN(c3cccc(C)c3C)CC2)cc(OC)c1OC	u	u	1.2µM*	0.82µM*	u	-16%
C[C@H](NC(=O)c1nc[nH]c1C(=O)N[C@@H](Cc1ccccc1)C(=O)OC(C)(C)C)C(=O)OC(C)(C)C	u	x	u	u	u	16µM*
O=S(=O)(c1ccc(NC(=S)Nc2ccccc2)cc1)N1CCOCC1	2%	i	16%	18%	-10%	6%
CN1CCN(c2ccc(Nc3ccnc4cc(Cl)ccc34)cc2)CC1	3.5µM*	u	u	21µM*	-33%	-31%
Clc1cccc(-c2ccc(CNCCSc3nnnn3-c3ccccc3)o2)c1	-35%	u	x	x	-24%	-23%
COCCN(Cc1cc2cc(C)c(C)cc2nc1Cl)C(=O)Nc1ccccc1	-3%	i	-16%	-1%	-1%	-17%
COCCNC(=S)N(CCc1c(C)[nH]c2ccc(F)cc12)Cc1cccs1	-36%	u	u	-4%	u	-52%
COc1ccc(CNCC(O)COc2ccc3[nH]c(=O)ccc3c2)cc1OC (stereo not drawn)	x	i	x	x	x	x
N#Cc1sc(NCc2cccc(Cl)c2)nc1Cl	-3%	i	23µM*	u	u	-43%
Cc1cc(Oc2ccccc2)nc(-c2ccccc2)n1	14%	i	-1%	0%	0%	0%
CC(=O)Nc1c(C)nn(-c2ccccc2)c1N1CCC(C(=O)Nc2ccccc2F)CC1	x	x	x	x	-3%	-14%
O=C(CSc1nc2ccccc2s1)NNC(=O)Nc1ccc(Cl)c(Cl)c1	3%	i	-2%	-7%	-1%	-18%
CNC(=O)c1c(I)c(NC(C)=O)c(I)c(C(=O)O)c1I	11%	i	x	x	x	x
CCc1ccc(OCCNc2cc(N3CCNC(C)C3)ccc2[N+](=O)[O-])cc1 (stereo not drawn)	u	i	u	u	u	11µM*
SMILES	ATXN2 expr inh	ATXN viability	HT1080NT lethal	HT1080 IDH1KD tx	TGFb SMAD3 inh	HepG2 tox
COc1ccc(S(=O)(=O)N2CCN(C(=O)c3cc4c(s3)CCCC4)CC2)cc1	x	x	-13%	-16%	u	0%
Fc1ccc(-c2n[nH]c(=S)n2Cc2ccccc2)cc1	-14%	i	12%	8%	0%	-10%
CCN1CCCC1CNC(=O)c1cnn(-c2nccc(-c3ccccc3F)n2)c1C (stereo not drawn)	x	i	x	x	x	x
COc1ccc(C(=O)Nc2ccccc2C(=O)N/N=C/c2ccco2)cc1	0%	u	9.2µM*	u	-6%	-67%
O=c1c2ccc(F)cc2sn1-c1ccccc1	u	20µM*	-25%	u	11µM*	-110%
O=C(CSc1n[nH]c(-c2ccccc2Cl)n1)N1CCN(c2ccccc2)CC1	x	x	x	x	-37%	-7%
COc1ccc(C(=O)NCC(c2ccc(N(C)C)cc2)N2CCc3ccccc32)cc1OC (stereo not drawn)	x	x	x	x	-16%	-26%
Cc1cccc(CS(=O)(=O)c2nnc([C@H](Cc3ccccc3)NC(=O)OC(C)(C)C)o2)c1	7.9µM*	8.9µM*	5µM*	2.8µM*	u	-101%
CN(C)c1ccc(N=Nc2cccc(F)c2)cc1	68%	i	2%	10%	-11%	-26%
CCN1CCN(CCCNC(=O)c2ccc3c(Cl)c4c(nc3c2)CCCC4)CC1	u	i	26µM*	u	u	-30%
CCOc1ccc(-c2nnc(SCC(=O)NCCC(C)C)nc2-c2ccc(OCC)c(OC)c2)cc1OC	x	x	x	x	31%	-3%
O=C(N/N=C/c1cc([N+](=O)[O-])ccc1O)Nc1ccccc1	-42%	i	u	16µM*	-7%	-25%
